Reference: PubChem BioAssay (NCATS)
Results filed as inconclusive are left out. Where a call stands in place of a potency, no number is given. Unmarked numbers belong to inactive results. Activity calls are given as the source filed them. The call rests on the fitted dose curve; in most records, active means well fitted cell-killing curve with a large enough effect; inconclusive means small, poorly fitted or top-dose-only effect, or effect the other way; inactive means no such curve, though single readings can be large or run the other way.

assay: Viability qHTS for spleen associated tyrosine kinase inhibitor (SYKi) naive MV4-11 cells (AID 1963823); conditions: MV4-11 AML viability, CellTiter-Glo luminescence, 72 h; series mostly up to 45 µM; further: nearly all actives have a fitted effect of over 40% in size
Method in brief: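 Read-out: CellTiter-Glo luminescence. Exposure: 72 hr, 37 C, 5% CO2, 95% humidity. Cells: MV4-11 without SYK inhibitor history, 500/well, qHTS format.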
Potency means the concentration at half of the fitted maximal effect.

For CCC(C)CNCC(=O)N1CCc2sccc2C1COc1cccc(C)c1 (configuration not stated), which Potency is on record?
Its Potency is 9.2 µM (active).

Which Potency does the source give for CN1CCc2cccc3c2[C@H]1Cc1ccc(O)c(O)c1-3 here?
Its Potency is 5.96 µM (active).

For CCCCC/C=C\C/C=C\CCCCCCCC(=O)NC(C)c1ccccc1 (configuration not stated), which Potency is on record?
Its Potency is 11.9 µM (active).

Which Potency does the source give for CN(Cc1ccc(C(C)(C)C)cc1)Cc1cccc2ccccc12 here?
The Potency was “inactive”.

For CC(=O)NC1=NN(C(C)=O)C(C)(c2ccccc2)S1 (configuration not stated), which Potency is on record?
The Potency was 1.84 µM (active).

With CCC/C=C/c1cc2c(C=O)c(O)c(CC=C(C)C)cc2o1 as the compound, how does the Potency read?
Its Potency is 14.6 µM (active).

Which Potency does the source give for CC(C)c1cc(C(=O)N2CC[C@H](NC(=O)C3CC3)C2)n[nH]1 here?
Its Potency is “inactive”.

Which Potency does the source give for CC1(C)S[C@@H]2[C@H](NC(=O)[C@H](N)c3ccc(O)cc3)C(=O)N2[C@H]1C(=O)O here?
The Potency was “inactive”.

With C[C@@H]1CC[C@]2(C(=O)O[C@@H]3O[C@H](CO[C@@H]4O[C@H](CO)[C@@H](O)[C@H](O)[C@H]4O)[C@@H](O)[C@H](O)[C@H]3O)CC[C@]3(C)C(=CCC4[C@@]5(C)CC[C@H](O)[C@](C)(C(=O)O)C5CC[C@]43C)[C@@H]2[C@]1(C)O (some centres not stated) as the compound, how does the viability (% of control) read?
Its viability (% of control) is 70.3% [at 9.25 µM].

Which Potency does the source give for CC1(CO)CC2C(O)C(=O)C3(CO)CC3(C)C2C1 (configuration not stated) here?
Its Potency is “inactive”.

With CC(C)C(O)(CO)CCO[C@@H]1O[C@H](CO[C@H]2OC[C@](O)(CO)[C@H]2O)[C@@H](O)[C@H](O)[C@H]1O (some centres not stated) as the compound, how does the Potency read?
Its Potency is “inactive”.

With CC(=O)O[C@@H]1[C@@H](CO)O[C@@](CO)(O[C@H]2O[C@H](COC(=O)/C=C/c3ccccc3)[C@@H](O)[C@H](O)[C@H]2O)[C@H]1O as the compound, how does the Potency read?
The Potency was “inactive”.

assay: Viability qHTS for spleen associated tyrosine kinase inhibitor (SYKi) drug resistant MV4-11 cells (AID 1963824); conditions: SYKi-resistant MV4-11 viability, CellTiter-Glo, 72 h; series mostly up to 45 µM; further: nearly all actives have a fitted effect of over 35% in size
Method in brief: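 SYK-inhibitor-resistant MV4-11 AML cells were seeded at 500 per well onto compound and cultured 72 hours (37 °C, 5% CO2). CellTiter-Glo was then added, and after 10 min at room temperature, luminescence gave viability.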

With C=C1C(=O)O[C@@H]2[C@H]1CC[C@H](C)C(CCC(=O)O)C2(C)O (some centres not stated) as the compound, how does the Potency read?
Its Potency is 2.31 µM (active).

For C=C[C@H]1[C@H](O[C@@H]2O[C@H](CO)[C@@H](O)[C@H](O)[C@H]2O)OC=C(C(=O)OC)[C@H]1CCO, which Potency is on record?
The Potency was “inactive”.

Which Potency does the source give for CC(C)C1C(OC(=O)/C=C/c2ccccc2)CC2(C)OC2CCC2(C)OC2C1O (configuration not stated) here?
Its Potency is “inactive”.

Which viability, % of control does the source give for CC1(C)CC[C@]2(C(=O)O[C@@H]3O[C@H](CO[C@@H]4O[C@H](CO)[C@@H](O)[C@H](O)[C@H]4O)[C@@H](O)[C@H](O[C@@H]4O[C@H](CO)[C@@H](O)[C@H](O)[C@H]4O)[C@H]3O)CC[C@]3(C)C(=CCC4[C@@]5(C)CC[C@H](O[C@@H]6OC[C@@H](O)[C@H](O)[C@H]6O)[C@@](C)(C(=O)O)C5CC[C@]43C)[C@@H]2C1 (some centres not stated) here?
Its viability, % of control is 108% [at 9.25 µM].

With CC(=O)c1ccc2c(c1)C(O)C(C(C)(C)O)O2 (configuration not stated) as the compound, how does the Potency read?
The Potency was “inactive”.

Which Potency does the source give for CC(C)[C@@](O)(c1ccc2cc(OC(F)F)c(OC(F)F)cc2c1)c1cn[nH]n1 here?
The Potency was 20.6 µM (active).

For COc1c/c(=C2\C=c3ccccc3=N2)[nH]/c1=C\c1[nH]c(C)cc1C, which Potency is on record?
The Potency was 5.8 µM (active).

Which Potency does the source give for COc1ccc(C(=O)CC(=O)O)c2c1C=CC(C)(C)O2 here?
Its Potency is “inactive”.

Which Potency does the source give for C=CS(=O)(=O)NC1CCN(C(=O)CNc2cc(I)c(Cl)cc2OC)CC1 here?
Its Potency is 2.06 µM (active).

For CC[C@H](/C=C/[C@@H](C)[C@H]1CC[C@H]2[C@@H]3CC=C4C[C@@H](O)CC[C@]4(C)[C@H]3CC[C@]12C)C(C)C, which viability, % of control is on record?
The viability, % of control was 108% [at 4.97 µM].

For CC1(C)CC[C@]2(C(=O)O)[C@H](O)C[C@]3(C)C(=CCC4[C@@]5(C)CC[C@H](O[C@@H]6O[C@H](CO[C@@H]7OC[C@H](O)[C@H](O)[C@H]7O[C@@H]7OC[C@@H](O)[C@H](O)[C@H]7O)[C@@H](O)[C@H](O)[C@H]6O[C@@H]6O[C@H](CO)[C@@H](O)[C@H](O)[C@H]6O)C(C)(C)C5CC[C@]43C)[C@@H]2C1 (some centres not stated), which viability, % of control is on record?
Its viability, % of control is 103% [at 9.25 µM].

With C=C(CCO)C(=O)OCC1OCC(OC(=O)C(=C)CCO[C@@H]2O[C@H](CO)[C@@H](O)[C@H](O)[C@H]2O)C(O)C1O (some centres not stated) as the compound, how does the Potency read?
Its Potency is “inactive”.

With Nc1nc(Cl)nc2c1ncn2C1OC(CO)C(O)C1F (configuration not stated) as the compound, how does the Potency read?
The Potency was 0.13 µM (active).

With COc1c(C)c(C(=O)c2ccc(N)c(C(=O)O)c2)n2ccccc12 as the compound, how does the Potency read?
The Potency was “inactive”.

Which Potency does the source give for CC1CCC2(C(=O)OC3OC(CO)C(O)C(O)C3O)CCC3(C(=O)O)C(=CCC4C5(C)CCC(OC6OC(C)C(O)C(O)C6O)C(C)(C)C5CCC43C)C2C1C (configuration not stated) here?
The Potency was “inactive”.

With COCC(c1ccc(C(F)(F)F)cc1)N1CCN(C2(C)CCN(C(=O)c3c(C)ncnc3C)CC2)CC1C (configuration not stated) as the compound, how does the Potency read?
Its Potency is “inactive”.

Which Potency does the source give for Oc1ccc(Nc2nc(-c3ccc(Cl)cc3)cs2)cc1 here?
Its Potency is 2.06 µM (active).

With CC1(C)C[C@H]2C=C(C=O)[C@]3(C(=O)O)C[C@]3(C)[C@H]2C1 as the compound, how does the Potency read?
Its Potency is “inactive”.

For N[C@@]1(C(=O)O)CC[C@H]2[C@H](C(=O)O)[C@H]21, which Potency is on record?
The Potency was “inactive”.

Which Potency does the source give for OC[C@@]1(O)CO[C@@H](OC[C@H]2O[C@@H](OCc3ccccc3)[C@H](O)[C@@H](O)[C@@H]2O)[C@@H]1O here?
The Potency was “inactive”.

Which Potency does the source give for Cc1ccc(NC(=O)c2cccc(C(C)(C)C#N)c2)cc1Nc1ccc2ncn(C)c(=O)c2c1 here?
Its Potency is 1.48 µM (active).

Which Potency does the source give for COC(=O)C1=C(C)NC(C)=C(C(=O)OCC(C)C)C1c1ccccc1[N+](=O)[O-] (configuration not stated) here?
Its Potency is 10.6 µM (active).

With CCOC(=O)OCC/C(SC(=O)OCC)=C(\C)N(C=O)Cc1cnc(C)nc1N as the compound, how does the Potency read?
The Potency was “inactive”.

Which Potency does the source give for CC(C)(O)C1=CCC23COC(C2)C(O)(C(=O)O)CCC13 (configuration not stated) here?
Its Potency is “inactive”.

For CC(C)=CC1C[C@](C)(O)[C@@H]2[C@H]3CCC4[C@@]5(C)CC[C@H](O[C@@H]6OC[C@H](O)[C@H](O[C@@H]7O[C@H](CO[C@@H]8O[C@H](CO)[C@@H](O)[C@H](O)[C@H]8O)[C@@H](O)[C@H](O)[C@H]7O)[C@H]6O[C@@H]6O[C@@H](C)[C@H](O)[C@@H](O)[C@H]6O)C(C)(C)[C@@H]5CC[C@@]4(C)[C@@]34CO[C@@]2(C4)O1 (some centres not stated), which viability, % of control is on record?
The viability, % of control was 96.9% [at 9.25 µM].

With C=C1C(=O)OC2/C=C(\COC(C)=O)CC/C=C(\C=O)CC(OC(=O)C(C)CC)C12 (configuration not stated) as the compound, how does the Potency read?
The Potency was 1.12 µM (active).

With CC1(C)OC(=O)CC(O)C2(C)C1CC(=O)C1(C)C2C(O)CC2(C)C(c3ccoc3)OC(=O)C3OC321 (configuration not stated) as the compound, how does the Potency read?
The Potency was “inactive”.

Which Potency does the source give for Cc1ncc([N+](=O)[O-])n1CC(O)CN1CCOCC1 (configuration not stated) here?
Its Potency is “inactive”.

For CCC(C)CNCC(=O)N1CCc2sccc2C1COc1cccc(C)c1 (configuration not stated), which Potency is on record?
Its Potency is 9.2 µM (active).

For CN1CCc2cccc3c2[C@H]1Cc1ccc(O)c(O)c1-3, which Potency is on record?
The Potency was 3.76 µM (active).

With CCCCC/C=C\C/C=C\CCCCCCCC(=O)NC(C)c1ccccc1 (configuration not stated) as the compound, how does the Potency read?
Its Potency is 7.5 µM (active).

For CN(Cc1ccc(C(C)(C)C)cc1)Cc1cccc2ccccc12, which Potency is on record?
The Potency was “inactive”.

Which Potency does the source give for CC(=O)NC1=NN(C(C)=O)C(C)(c2ccccc2)S1 (configuration not stated) here?
The Potency was 2.59 µM (active).

With CCC/C=C/c1cc2c(C=O)c(O)c(CC=C(C)C)cc2o1 as the compound, how does the Potency read?
The Potency was 16.4 µM (active).

Which Potency does the source give for CC(C)c1cc(C(=O)N2CC[C@H](NC(=O)C3CC3)C2)n[nH]1 here?
The Potency was “inactive”.

For CC1(C)S[C@@H]2[C@H](NC(=O)[C@H](N)c3ccc(O)cc3)C(=O)N2[C@H]1C(=O)O, which Potency is on record?
Its Potency is “inactive”.

With C[C@@H]1CC[C@]2(C(=O)O[C@@H]3O[C@H](CO[C@@H]4O[C@H](CO)[C@@H](O)[C@H](O)[C@H]4O)[C@@H](O)[C@H](O)[C@H]3O)CC[C@]3(C)C(=CCC4[C@@]5(C)CC[C@H](O)[C@](C)(C(=O)O)C5CC[C@]43C)[C@@H]2[C@]1(C)O (some centres not stated) as the compound, how does the viability, % of control read?
The viability, % of control was 98.7% [at 9.25 µM].

For CC1(CO)CC2C(O)C(=O)C3(CO)CC3(C)C2C1 (configuration not stated), which Potency is on record?
The Potency was “inactive”.

For CC(C)C(O)(CO)CCO[C@@H]1O[C@H](CO[C@H]2OC[C@](O)(CO)[C@H]2O)[C@@H](O)[C@H](O)[C@H]1O (some centres not stated), which Potency is on record?
The Potency was “inactive”.

For CC(=O)O[C@@H]1[C@@H](CO)O[C@@](CO)(O[C@H]2O[C@H](COC(=O)/C=C/c3ccccc3)[C@@H](O)[C@H](O)[C@H]2O)[C@H]1O, which Potency is on record?
The Potency was “inactive”.
